According to PubChem BioAssay:
Values without a mark were called inactive. The rule behind the calls is not given here.

system: Aerobactin synthetase IucA (Klebsiella pneumoniae, hypervirulent); experiment: IucA enzyme inhibition, biochemical, LOPAC library, absorbance readout (AID 1346212); conditions: IucA enzyme assay, absorbance (OD) readout; hits give low values;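 tested at 8 µM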;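 note: 100% = no compound wells and 0% = no enzyme wells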

**Q.** Which remaining activity does the source give for `Nc1ncnc2c1ncn2C1CCCC1` here?
**A.** The remaining activity was 120%.

**Q.** How did the remaining activity turn out when `COC(=O)c1c(-c2cc(OC)c(OC)c(OC)c2)c2ccnc(OCc3ncccn3)c2c(=O)n1Cc1ccnc(C)c1` was run?
**A.** The remaining activity was 101%.

**Q.** How did the remaining activity turn out when `CCCCOC(=O)NS(=O)(=O)c1sc(CC(C)C)cc1-c1ccc(Cn2c(CC)nc3c(C)cc(C)nc32)cc1` was run?
**A.** The remaining activity was 116%.

**Q.** For `CC#CCOC(=O)c1c(C)nc2sc3c(c2c1N)CCC(O)C3` (stereo not given), which remaining activity is on record?
**A.** The remaining activity was 113%.

**Q.** For `COc1ccc2c(c1)c(CC(=O)O)c(C)n2Cc1ccc(Cl)cc1`, which remaining activity is on record?
**A.** The remaining activity was 99.3%.

**Q.** Which remaining activity does the source give for `CC1CCN(CC[C@H]2CCCN2S(=O)(=O)c2cccc(O)c2)CC1` here?
**A.** The remaining activity was 125%.

**Q.** With `c1ccc(-c2ccccn2)nc1` as the molecule, how does the remaining activity read?
**A.** The remaining activity was 75.1%.

**Q.** How did the remaining activity turn out when `NCCNC(=O)c1ccc(Cl)cc1` was run?
**A.** Its remaining activity is 88.1%.

**Q.** `O=C(NCC1CCCCN1)c1cc(OCC(F)(F)F)ccc1OCC(F)(F)F` (stereo not given) was tested. Which remaining activity did it give?
**A.** Its remaining activity is 91.1%.

**Q.** Which remaining activity does the source give for `C[N+]1(C)[C@@H]2CC(OC(=O)[C@H](CO)c3ccccc3)C[C@H]1[C@@H]1O[C@@H]12` (stereo not given in full) here?
**A.** Its remaining activity is 112%.

**Q.** Which remaining activity does the source give for `Nc1cc(Cl)c(NC2=NCCN2)c(Cl)c1` here?
**A.** The remaining activity was 118%.

**Q.** How did the remaining activity turn out when `CCCc1c(OCCCOc2ccc(OCC(=O)O)cc2)ccc(C(C)=O)c1O` was run?
**A.** Its remaining activity is 101%.

**Q.** With `CC(=O)C(C)=O` as the molecule, how does the remaining activity read?
**A.** Its remaining activity is 97%.

**Q.** How did the remaining activity turn out when `Nc1ccc(N2C(=O)c3ccccc3C2=O)c(Cl)c1` was run?
**A.** The remaining activity was 105%.

**Q.** How did the remaining activity turn out when `COc1cc2nc(N3CCN(C(=O)C4COc5ccccc5O4)CC3)nc(N)c2cc1OC` (stereo not given) was run?
**A.** The remaining activity was 92.2%.

**Q.** How did the remaining activity turn out when `CCCCCC(O)CCCC(=O)O` (stereo not given) was run?
**A.** The remaining activity was 101%.

**Q.** `Nc1ccc(-c2nc3ccc(-c4nc5ccc(N)cc5[nH]4)cc3[nH]2)cc1` was tested. Which remaining activity did it give?
**A.** The remaining activity was 114%.

**Q.** Which remaining activity does the source give for `CN1CCN(CC/C=C2/c3ccccc3Sc3ccc(S(=O)(=O)N(C)C)cc32)CC1` here?
**A.** Its remaining activity is 99.4%.

**Q.** Which remaining activity does the source give for `NC(=O)C(=O)O` here?
**A.** The remaining activity was 121%.

**Q.** How did the remaining activity turn out when `O=c1c2ccccc2[nH]c(=S)n1CCN1CCC(=C(c2ccc(F)cc2)c2ccc(F)cc2)CC1` was run?
**A.** The remaining activity was 119%.

**Q.** For `Cc1cccc(C)c1NC(=O)C[N+](C)(C)C`, which remaining activity is on record?
**A.** The remaining activity was 116%.

**Q.** With `N=C(N)SCCc1ccc(CCSC(=N)N)cc1` as the molecule, how does the remaining activity read?
**A.** The remaining activity was 102%.

**Q.** For `COC(=O)[C@H](NC(=O)c1cc(-c2ccccc2)nc2ccccc12)c1ccccc1`, which remaining activity is on record?
**A.** The remaining activity was 97.3%.

**Q.** With `OC[C@H]1O[C@@H](n2cnc3c(N[C@H]4CC5CCC4C5)ncnc32)[C@H](O)[C@@H]1O` (stereo not given in full) as the molecule, how does the remaining activity read?
**A.** Its remaining activity is 99.3%.

**Q.** `Cn1c(=O)c2c(nc(/C=C/c3cccc(Cl)c3)n2C)n(C)c1=O` was tested. Which remaining activity did it give?
**A.** The remaining activity was 88.1%.

**Q.** Which remaining activity does the source give for `Cc1ccc(C(=O)O[C@H](C(=O)O)[C@@H](OC(=O)c2ccc(C)cc2)C(=O)O)cc1` (tested in a mixture with another compound) here?
**A.** Its remaining activity is 112%.

**Q.** `CCOC(=O)C12CC1/C(=N\O)c1ccccc1O2` (stereo not given) was tested. Which remaining activity did it give?
**A.** The remaining activity was 108%.

**Q.** Which remaining activity does the source give for `O=C(c1ccc(Cl)cc1)N1CCN(c2ccc([N+](=O)[O-])c3ncccc23)CC1` here?
**A.** Its remaining activity is 120%.

**Q.** For `OCc1cc(C(O)CNCCCCCCOCCCCc2ccccc2)ccc1O` (stereo not given), which remaining activity is on record?
**A.** Its remaining activity is 122%.

**Q.** With `c1ccc2c(c1)CCC[C@H]2Nc1nc2ccccc2[nH]1` as the molecule, how does the remaining activity read?
**A.** The remaining activity was 109%.

**Q.** How did the remaining activity turn out when `O=C1N=c2cc(Cl)c(Cl)cc2=NC1=O` was run?
**A.** Its remaining activity is 110%.

**Q.** With `CC(C)C[C@H](NC(=O)[C@H](O)[C@H](N)Cc1ccccc1)C(=O)O` as the molecule, how does the remaining activity read?
**A.** Its remaining activity is 120%.

**Q.** How did the remaining activity turn out when `CCc1cccc(N(C)C(N)=Nc2cccc3ccccc23)c1` was run?
**A.** Its remaining activity is 96.2%.

**Q.** How did the remaining activity turn out when `CCC(=O)c1ccc2c(c1)N(CCCN(C)C)c1ccccc1S2` was run?
**A.** Its remaining activity is 88.8%.

**Q.** Which remaining activity does the source give for `CC[N+](C)(C)c1cccc(O)c1` here?
**A.** The remaining activity was 86.8%.

**Q.** Which remaining activity does the source give for `Nc1nc(Cl)nc2c1ncn2[C@@H]1O[C@H](CO)[C@@H](O)[C@H]1O` here?
**A.** Its remaining activity is 115%.

**Q.** How did the remaining activity turn out when `NC1=NCC2c3ccccc3Cc3ccccc3N12` (stereo not given) was run?
**A.** The remaining activity was 91.6%.

**Q.** With `Nc1ccc(-c2ccc3ccccc3n2)cc1` as the molecule, how does the remaining activity read?
**A.** Its remaining activity is 107%.

**Q.** How did the remaining activity turn out when `COc1cc2c(cc1OC)-c1cc(=Nc3c(C)cc(C)cc3C)n(C)c(=O)n1CC2` was run?
**A.** The remaining activity was 97.5%.

**Q.** How did the remaining activity turn out when `CCCC(=O)NCCc1c2n(c3ccc(OC)cc13)CCCc1ccccc1-2` was run?
**A.** Its remaining activity is 116%.
